This is an account of results in the supplement of paper PMC12819154, “High-throughput peptide-centric local stability assay extends protein–ligand identification to membrane proteins, tissues and bacteria” (Nature Structural & Molecular Biology, 2025).
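Note: lysate desalted by size exclusion to strip endogenous ATP, peptide intensities built from DIA-NN precursor signals, and peptides missing any value discarded before comparison.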

Chain of UniProt P75682 (P75682 whole entry): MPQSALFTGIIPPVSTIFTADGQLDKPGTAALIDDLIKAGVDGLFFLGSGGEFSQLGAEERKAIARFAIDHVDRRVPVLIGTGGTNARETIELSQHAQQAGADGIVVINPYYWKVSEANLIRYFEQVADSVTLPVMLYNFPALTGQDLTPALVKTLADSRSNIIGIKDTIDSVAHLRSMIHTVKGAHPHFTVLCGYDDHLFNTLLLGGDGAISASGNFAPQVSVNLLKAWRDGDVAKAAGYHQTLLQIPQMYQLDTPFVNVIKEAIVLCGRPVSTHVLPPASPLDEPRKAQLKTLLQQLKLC
Chain of UniProt P22255 (P22255 whole entry): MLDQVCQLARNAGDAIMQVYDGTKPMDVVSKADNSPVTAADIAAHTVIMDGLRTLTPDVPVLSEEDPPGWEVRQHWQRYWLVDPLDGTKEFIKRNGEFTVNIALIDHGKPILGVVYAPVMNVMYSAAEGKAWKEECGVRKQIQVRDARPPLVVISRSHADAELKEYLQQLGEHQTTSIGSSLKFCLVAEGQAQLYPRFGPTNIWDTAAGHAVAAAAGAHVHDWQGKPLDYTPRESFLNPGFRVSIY
Chain of UniProt P77737 (P77737 whole entry): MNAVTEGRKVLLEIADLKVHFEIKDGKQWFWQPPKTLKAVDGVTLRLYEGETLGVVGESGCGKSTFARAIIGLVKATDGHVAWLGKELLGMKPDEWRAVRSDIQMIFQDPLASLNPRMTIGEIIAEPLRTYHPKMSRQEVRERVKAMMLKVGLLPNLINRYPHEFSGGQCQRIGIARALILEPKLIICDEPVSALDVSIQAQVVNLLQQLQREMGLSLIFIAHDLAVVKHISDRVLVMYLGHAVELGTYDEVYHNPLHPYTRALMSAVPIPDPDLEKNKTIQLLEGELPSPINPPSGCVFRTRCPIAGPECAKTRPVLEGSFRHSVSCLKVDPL
Chain of UniProt P27126 (P27126 whole entry): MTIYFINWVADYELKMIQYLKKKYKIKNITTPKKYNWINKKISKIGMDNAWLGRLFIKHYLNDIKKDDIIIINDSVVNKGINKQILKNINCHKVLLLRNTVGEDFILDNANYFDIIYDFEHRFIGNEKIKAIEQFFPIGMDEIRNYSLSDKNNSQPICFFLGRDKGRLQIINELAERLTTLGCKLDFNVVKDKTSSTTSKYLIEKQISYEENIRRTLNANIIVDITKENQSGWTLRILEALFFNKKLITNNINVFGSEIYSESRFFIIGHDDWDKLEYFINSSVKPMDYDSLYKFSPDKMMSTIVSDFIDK
Chain of UniProt P14294 (P14294 whole entry): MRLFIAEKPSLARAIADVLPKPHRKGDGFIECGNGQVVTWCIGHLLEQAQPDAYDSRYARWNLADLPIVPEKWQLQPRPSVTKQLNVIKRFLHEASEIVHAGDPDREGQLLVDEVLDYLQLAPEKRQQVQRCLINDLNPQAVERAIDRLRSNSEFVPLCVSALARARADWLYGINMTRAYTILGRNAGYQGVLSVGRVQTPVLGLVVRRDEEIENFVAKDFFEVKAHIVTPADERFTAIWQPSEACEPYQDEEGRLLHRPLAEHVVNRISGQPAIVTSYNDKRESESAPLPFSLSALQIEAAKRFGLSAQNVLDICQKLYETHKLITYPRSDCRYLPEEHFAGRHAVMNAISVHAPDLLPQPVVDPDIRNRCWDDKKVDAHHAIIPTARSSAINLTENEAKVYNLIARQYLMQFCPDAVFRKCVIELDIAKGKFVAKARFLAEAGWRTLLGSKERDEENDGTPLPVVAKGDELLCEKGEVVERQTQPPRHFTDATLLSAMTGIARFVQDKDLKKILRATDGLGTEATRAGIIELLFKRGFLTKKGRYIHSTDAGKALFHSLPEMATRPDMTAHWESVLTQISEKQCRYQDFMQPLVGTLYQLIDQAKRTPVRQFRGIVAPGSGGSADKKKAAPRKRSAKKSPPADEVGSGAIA
Chain of UniProt P77215 (P77215 whole entry): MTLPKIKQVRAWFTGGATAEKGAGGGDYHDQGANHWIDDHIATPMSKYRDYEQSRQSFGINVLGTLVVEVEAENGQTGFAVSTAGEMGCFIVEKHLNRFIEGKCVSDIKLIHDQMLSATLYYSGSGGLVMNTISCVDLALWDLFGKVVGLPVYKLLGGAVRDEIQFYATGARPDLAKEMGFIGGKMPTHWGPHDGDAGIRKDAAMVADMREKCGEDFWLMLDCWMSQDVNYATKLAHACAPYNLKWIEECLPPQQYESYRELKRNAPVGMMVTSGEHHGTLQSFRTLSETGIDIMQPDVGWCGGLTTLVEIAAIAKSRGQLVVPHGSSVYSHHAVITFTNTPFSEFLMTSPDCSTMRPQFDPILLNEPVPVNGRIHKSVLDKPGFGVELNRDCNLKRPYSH
Chain of UniProt P22188 (P22188 whole entry): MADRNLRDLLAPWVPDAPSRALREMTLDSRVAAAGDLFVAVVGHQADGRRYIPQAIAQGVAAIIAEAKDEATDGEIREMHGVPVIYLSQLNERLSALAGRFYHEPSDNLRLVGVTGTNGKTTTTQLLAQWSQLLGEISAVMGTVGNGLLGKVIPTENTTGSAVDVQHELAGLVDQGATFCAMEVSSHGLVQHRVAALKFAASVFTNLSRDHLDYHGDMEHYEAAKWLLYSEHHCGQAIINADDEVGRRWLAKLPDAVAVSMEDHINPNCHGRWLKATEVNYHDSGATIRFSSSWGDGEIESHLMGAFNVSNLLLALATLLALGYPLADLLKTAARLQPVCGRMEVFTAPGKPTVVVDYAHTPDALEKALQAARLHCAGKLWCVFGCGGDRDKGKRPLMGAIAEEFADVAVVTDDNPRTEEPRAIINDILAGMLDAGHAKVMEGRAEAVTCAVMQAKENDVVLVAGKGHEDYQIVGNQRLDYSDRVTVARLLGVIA
Chain of UniProt P46837 (P46837 whole entry): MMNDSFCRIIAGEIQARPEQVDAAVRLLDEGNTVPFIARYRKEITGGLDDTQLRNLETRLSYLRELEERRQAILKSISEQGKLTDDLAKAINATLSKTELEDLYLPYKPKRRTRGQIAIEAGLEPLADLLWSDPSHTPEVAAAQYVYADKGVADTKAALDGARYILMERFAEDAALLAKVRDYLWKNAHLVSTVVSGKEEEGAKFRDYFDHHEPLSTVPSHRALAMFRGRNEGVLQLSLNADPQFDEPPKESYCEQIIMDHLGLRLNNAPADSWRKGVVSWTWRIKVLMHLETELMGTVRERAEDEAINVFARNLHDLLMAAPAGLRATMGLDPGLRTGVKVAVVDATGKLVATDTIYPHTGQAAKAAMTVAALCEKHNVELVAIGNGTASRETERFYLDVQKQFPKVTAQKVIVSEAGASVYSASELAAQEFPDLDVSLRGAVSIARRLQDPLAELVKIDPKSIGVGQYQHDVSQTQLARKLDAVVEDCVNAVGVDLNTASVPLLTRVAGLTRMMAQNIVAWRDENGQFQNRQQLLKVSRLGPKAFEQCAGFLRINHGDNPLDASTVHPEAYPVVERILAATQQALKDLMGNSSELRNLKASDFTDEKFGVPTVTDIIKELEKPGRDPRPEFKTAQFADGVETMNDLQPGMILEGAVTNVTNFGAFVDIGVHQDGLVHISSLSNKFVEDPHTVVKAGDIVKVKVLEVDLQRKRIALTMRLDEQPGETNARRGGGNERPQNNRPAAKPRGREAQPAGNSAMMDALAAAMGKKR
Chain of UniProt P37769 (P37769 whole entry): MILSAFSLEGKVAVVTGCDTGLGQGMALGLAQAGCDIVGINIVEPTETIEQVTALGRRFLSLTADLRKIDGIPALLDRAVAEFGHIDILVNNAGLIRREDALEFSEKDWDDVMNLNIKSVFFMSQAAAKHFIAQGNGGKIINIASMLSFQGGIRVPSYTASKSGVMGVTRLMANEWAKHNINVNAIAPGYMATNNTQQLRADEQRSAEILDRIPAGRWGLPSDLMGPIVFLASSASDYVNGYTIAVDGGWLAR
Chain of UniProt P39160 (P39160 whole entry): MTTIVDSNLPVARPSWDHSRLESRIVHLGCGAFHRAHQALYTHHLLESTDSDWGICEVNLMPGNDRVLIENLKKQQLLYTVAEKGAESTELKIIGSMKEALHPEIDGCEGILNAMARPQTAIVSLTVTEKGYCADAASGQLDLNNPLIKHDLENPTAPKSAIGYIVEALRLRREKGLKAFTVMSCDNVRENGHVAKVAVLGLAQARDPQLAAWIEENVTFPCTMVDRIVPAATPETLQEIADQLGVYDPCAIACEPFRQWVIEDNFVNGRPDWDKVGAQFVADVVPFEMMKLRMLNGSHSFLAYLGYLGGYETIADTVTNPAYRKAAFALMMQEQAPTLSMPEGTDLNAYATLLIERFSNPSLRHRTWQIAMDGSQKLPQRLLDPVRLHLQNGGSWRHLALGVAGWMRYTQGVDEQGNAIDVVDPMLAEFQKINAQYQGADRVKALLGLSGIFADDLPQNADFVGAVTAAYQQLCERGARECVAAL
Chain of UniProt P52108 (P52108 whole entry): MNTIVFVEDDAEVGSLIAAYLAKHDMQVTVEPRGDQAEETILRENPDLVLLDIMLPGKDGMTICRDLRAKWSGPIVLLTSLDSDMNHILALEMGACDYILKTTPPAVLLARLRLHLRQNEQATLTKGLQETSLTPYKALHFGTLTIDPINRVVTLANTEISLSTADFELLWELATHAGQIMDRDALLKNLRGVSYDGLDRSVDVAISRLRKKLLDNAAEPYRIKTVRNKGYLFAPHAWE
Chain of UniProt P42630 (P42630 whole entry): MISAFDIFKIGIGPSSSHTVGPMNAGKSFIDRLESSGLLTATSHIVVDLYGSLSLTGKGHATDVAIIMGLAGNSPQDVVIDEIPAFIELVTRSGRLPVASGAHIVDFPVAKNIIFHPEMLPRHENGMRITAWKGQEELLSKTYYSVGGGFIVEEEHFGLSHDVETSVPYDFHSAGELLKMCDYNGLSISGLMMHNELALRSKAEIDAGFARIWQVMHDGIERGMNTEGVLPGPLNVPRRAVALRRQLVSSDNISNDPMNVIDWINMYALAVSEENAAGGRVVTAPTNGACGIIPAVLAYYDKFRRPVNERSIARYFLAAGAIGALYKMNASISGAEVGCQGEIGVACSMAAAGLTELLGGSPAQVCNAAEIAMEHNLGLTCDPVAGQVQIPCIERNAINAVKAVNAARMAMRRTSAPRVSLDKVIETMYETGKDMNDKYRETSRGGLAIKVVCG

Compound in this experiment: Nc1ncnc2c1ncn2[C@@H]1O[C@H](COP(=O)(O)OP(=O)(O)OP(=O)(O)O)[C@@H](O)[C@H]1O [adenosine 5'-triphosphate]
Kind of experiment: log2 fold change of tryptic peptide abundance, ligand vs vehicle (limited proteolysis) (log2 ratio); higher = more trypsin-susceptible (destabilized). The following applies: ligand concentration: 5 mM; sample: E. coli desalted lysate; replicate design: treated before aliquoting. How it is done: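 HT-PELSA: desalted E. coli K-12 BW25113 lysate (with 12 mM MgCl2) incubated with 5 mM ATP (pH 7) or water for 30 min at 25 C, then a 4 min trypsin pulse at 22 C. Peptides were quantified by DIA-MS (4 replicates). Value is the peptide log2 fold change (treated/control); negative = stabilized. Scale: negative = ligand-stabilized region.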
Consider “UniProt P37749 (peptide sequence: YMSQDKIK, peptide start residue: 132)”, for which the log2 fold change was -0.295.
In the case of “UniProt P0ADM4 (peptide sequence: EGTYPGTR, peptide start residue: 32)”, the log2 fold change is -0.36.
Under “UniProt Q46851 (peptide sequence: YLNGIPQDSR, peptide start residue: 234)” stands -0.438; under “UniProt P10908 (peptide sequence: VDAGSWYSK, peptide start residue: 79)”, -0.858; under “UniProt P76562 (peptide sequence: EHYRLRR, peptide start residue: 544)”, 0.855.
For “UniProt P35340 (peptide sequence: MTLTEIVAKIDTGAEKR, peptide start residue: 186)” the value was 1.22; for “UniProt P08200 (peptide sequence: AAIEYAIANDRDSVTLVHK, peptide start residue: 212)”, -0.698.
For “UniProt P77215 (peptide sequence: AWFTGGATAEK, peptide start residue: 11)” the value was -0.425; for “UniProt P39160 (peptide sequence: TWQIAMDGSQKLPQR, peptide start residue: 366)”, -0.725.
With “UniProt P46144 (peptide sequence: RVWATAQK, peptide start residue: 32)”, the log2 fold change was -1.44.
For “UniProt P46837 (peptide sequence: AEDEAINVFAR, peptide start residue: 303)” the value was 0.79.
Under “UniProt P39208 (peptide sequence: RAGHFMPVALLK, peptide start residue: 119)” stands -1.52; under “UniProt P32134 (peptide sequence: ACISGQGDMPFK, peptide start residue: 221)”, -1.02; under “UniProt P14294 (peptide sequence: VQTPVLGLVVR, peptide start residue: 198)”, -0.642.
Under “UniProt P64624 (peptide sequence: QIVLNLYEK, peptide start residue: 192)” stands 0.361.
For the target “UniProt P25742 (peptide sequence: SFTHLAPIHGTHIVER, peptide start residue: 116)”, the log2 fold change is -1.07.
For “UniProt P22255 (peptide sequence: ESFLNPGFR, peptide start residue: 234)” the value was 0.721; for “UniProt P0A9B6 (peptide sequence: SLQSLPWR, peptide start residue: 82)”, -0.912.
Under “UniProt P42630 (peptide sequence: ITAWKGQEELLSK, peptide start residue: 129)” stands 0.565.
Under “UniProt P56258 (peptide sequence: VGCVFATR, peptide start residue: 136)” stands -0.934; under “UniProt P37769 (peptide sequence: LMANEWAK, peptide start residue: 171)”, -0.444; under “UniProt Q06065 (peptide sequence: FSSENQR, peptide start residue: 334)”, -2.8.
As for “UniProt P76035 (peptide sequence: TIATFQAYLGHPVR, peptide start residue: 176)”, the log2 fold change is 0.609.
For “UniProt P37025 (peptide sequence: VVWLGMR, peptide start residue: 87)” the value was -0.685; for “UniProt P0A9L3 (peptide sequence: VINQGEGAIPARTDR, peptide start residue: 108)”, 0.513.
Take “UniProt P06709 (peptide sequence: VKWPNDLYLQDR, peptide start residue: 171)”: the log2 fold change was -0.523.
On to “UniProt P77544 (peptide sequence: QIQAWLR, peptide start residue: 104)”, for which the log2 fold change was found to be 0.878.
Under “UniProt P17169 (peptide sequence: LKSNIEEVR, peptide start residue: 530)” stands -0.459; under “UniProt P22188 (peptide sequence: LWCVFGCGGDRDK, peptide start residue: 380)”, -1.25; under “UniProt P03018 (peptide sequence: AHHMDANLPQDFQILDSEDQLR, peptide start residue: 100)”, -2.2.
As to “UniProt P52108 (peptide sequence: KKLLDNAAEPYR, peptide start residue: 211)”, the log2 fold change was determined as 0.266.
For “UniProt P0ACP7 (peptide sequence: TRFVAEETR, peptide start residue: 25)” the value was 1.38; for “UniProt P75957 (peptide sequence: KKPAEINSR, peptide start residue: 117)”, -1.5.
For “UniProt P37624 (peptide sequence: LFHIPEAEIPAR, peptide start residue: 376)” the value was -1.74; for “UniProt P27126 (peptide sequence: IGMDNAWLGR, peptide start residue: 45)”, -0.467; for “UniProt P13000 (peptide sequence: TAGYKPVASGSEK, peptide start residue: 34)”, -1.41.
Under “UniProt P77737 (peptide sequence: TRCPIAGPECAK, peptide start residue: 302)” stands 2.24; under “UniProt P76594 (peptide sequence: SEVQGVMLYLR, peptide start residue: 533)”, -2.33; under “UniProt P75682 (peptide sequence: AWRDGDVAK, peptide start residue: 229)”, -1.32.
For “UniProt P0A9U6 (peptide sequence: VSPAISTLQK, peptide start residue: 45)”, the log2 fold change worked out at 0.654.
